Consider 39 molecules from the supplement of paper PMC11624193, “Coupling cellular drug-target engagement to downstream pharmacology with CeTEAM” (Nature Communications, 2024).

Molecules are shown by their SMILES. Structures can show the parent of a compound that is named as a salt. ± gives the standard deviation of the averaged measurements.

PARP1 L713F-nLuc biosensor (HCT116), sequence (P09874 whole entry L713F, looked up): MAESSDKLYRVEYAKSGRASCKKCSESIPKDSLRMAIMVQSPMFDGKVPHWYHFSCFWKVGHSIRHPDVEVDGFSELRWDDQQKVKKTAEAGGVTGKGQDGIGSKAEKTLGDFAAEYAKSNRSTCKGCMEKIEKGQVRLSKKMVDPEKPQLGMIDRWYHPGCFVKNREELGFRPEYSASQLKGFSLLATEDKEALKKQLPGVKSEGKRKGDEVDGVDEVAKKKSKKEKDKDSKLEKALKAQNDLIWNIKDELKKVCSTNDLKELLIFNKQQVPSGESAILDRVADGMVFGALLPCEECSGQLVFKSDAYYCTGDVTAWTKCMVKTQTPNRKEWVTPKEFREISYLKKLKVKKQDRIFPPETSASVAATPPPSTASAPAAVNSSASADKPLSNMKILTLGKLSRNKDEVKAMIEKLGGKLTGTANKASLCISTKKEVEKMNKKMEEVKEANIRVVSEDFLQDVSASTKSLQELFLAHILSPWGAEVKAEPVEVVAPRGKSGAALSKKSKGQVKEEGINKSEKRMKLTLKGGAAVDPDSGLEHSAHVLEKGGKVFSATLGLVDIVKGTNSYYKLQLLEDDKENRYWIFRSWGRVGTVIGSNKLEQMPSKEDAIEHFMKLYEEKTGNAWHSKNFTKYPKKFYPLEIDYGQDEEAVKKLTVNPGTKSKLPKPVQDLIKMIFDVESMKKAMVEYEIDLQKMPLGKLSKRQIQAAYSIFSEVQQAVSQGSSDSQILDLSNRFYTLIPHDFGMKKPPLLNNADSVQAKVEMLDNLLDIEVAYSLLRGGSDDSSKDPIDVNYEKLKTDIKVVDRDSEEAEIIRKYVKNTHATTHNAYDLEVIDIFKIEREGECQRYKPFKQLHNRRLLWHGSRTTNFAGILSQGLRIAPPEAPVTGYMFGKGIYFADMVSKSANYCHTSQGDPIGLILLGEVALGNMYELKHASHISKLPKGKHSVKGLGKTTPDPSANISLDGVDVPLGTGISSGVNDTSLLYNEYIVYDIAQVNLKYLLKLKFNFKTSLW

The test concerns the target PARP1 L713F-nLuc biosensor (HCT116) (UniProt P09874). In words: PARP1 L713F-nLuc/akaLuc ratio relative to DMSO control (biosensor stabilization) (fold change); higher = more PARP1 biosensor stabilization (target engagement / stabilizer), active = hit call of the paper. Conditions: stock concentration (mM; final µM = stock mM x 1): 10; 24 h;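 active = log2 fold change beyond 2 SD from the library mean after excluding viability outliers; inactive = within 2 SD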.
With `CC(C)c1c(-c2cnn(C(C)(C)C)c2)nc2c(C#N)c[nH]n2c1=O`, the “PARP1 L713F-nLuc/akaLuc ratio” value was 1.58 (inactive). As to `N#Cc1ccc(-c2cnc3[nH]cc(NC(=O)c4cccnc4)c3c2)cc1`, the “PARP1 L713F-nLuc/akaLuc ratio” value is 0.668 (inactive). As for `COCCOc1cnc2ccn([C@H](C)c3nnc4c(F)cc(-c5cnn(C)c5)cn34)c(=O)c2c1`, the figure is 0.857 (inactive); as for `COc1nc(N)nc2c1ncn2[C@@H]1O[C@H](CO)[C@@H](O)[C@@H]1O` [Nelarabine], 1.15 (inactive); as for `Nc1ncn([C@@H]2O[C@H](CO)[C@@H](O)[C@H]2O)c(=O)n1` [Azacitidine], 4.35 (active).

Regarding `COc1cc2ncnc(Nc3ccc(NC(=O)c4ccccc4)cc3)c2cc1OC` [Aurora kinase inhibitor-2], the “PARP1 L713F-nLuc/akaLuc ratio” value is 1.35 (inactive). As for `CC[C@]1(O)C[C@@H]2CN(CCc3c([nH]c4ccccc34)[C@@](C(=O)OC)(c3cc4c(cc3OC)N(C)[C@H]3[C@@](O)(C(=O)OC)[C@H](OC(C)=O)[C@]5(CC)C=CCN6CC[C@]43[C@@H]65)C2)C1` [Vinblastine sulfate], the figure is 1.03 (inactive).

As for `Cc1ccc(C(=O)Nc2ccc(Oc3cc4cnn(C)c4cc3-c3cn[nH]c3)c(F)c2)c(=O)n1-c1ccc(F)cc1`, the “PARP1 L713F-nLuc/akaLuc ratio” value was 1.52 (inactive).

As for `N#Cc1ccc(COC[C@H]2O[C@@H](n3c(NCc4ccc(Cl)c(Cl)c4)nc4c(N)ncnc43)[C@H](O)[C@@H]2O)cc1`, the “PARP1 L713F-nLuc/akaLuc ratio” value was 0.717 (inactive). The result for `Cc1cn(-c2cc(NC(=O)c3ccc(C)c(Nc4nccc(-c5cccnc5)n4)c3)cc(C(F)(F)F)c2)cn1` [Nilotinib (AMN-107)] reads 0.959 (inactive); that for `COc1cc2ccc(=O)oc2cc1O[C@@H]1O[C@H](CO)[C@@H](O)[C@H](O)[C@H]1O` [Scopolin], 1.04 (inactive). The result for `CS(=O)(=O)c1ccc(-c2cnc(NCc3ccco3)n3cnnc23)cc1` reads 0.722 (inactive); that for `O=C1/C(=C/c2ccc(O)c(Br)c2)CN(Cc2ccccc2)C/C1=C\c1ccc(O)c(Br)c1`, 0.985 (inactive); that for `COc1cc(C)c(/C=C/C(C)=C/C=C/C(C)=C/C(=O)O)c(C)c1C` [Acitretin], 0.747 (inactive). As for `COC1CCN(C(=O)c2cc(Cc3n[nH]c(=O)c4ccccc34)ccc2F)CC1`, the figure is 7.52 (active); as for `NC(=O)C1CCN(CC(=O)Nc2ccc(Br)cc2)CC1`, 0.965 (inactive). For `CCS(=O)(=O)N1CC(CC#N)(n2cc(-c3ncnc4[nH]ccc34)cn2)C1` [Baricitinib], the “PARP1 L713F-nLuc/akaLuc ratio” value was 0.881 (inactive). In the case of `Cc1cc(-c2nc(-c3ccc(OC(F)(F)F)cc3)no2)nn1Cc1ccnc(N2CCN(C3CC3)CC2)c1`, the “PARP1 L713F-nLuc/akaLuc ratio” value was found to be 0.46 ± 0.17. The result for `O=c1[nH]c(=O)n([C@H]2C[C@H](O)[C@@H](CO)O2)cc1F` [Floxuridine] reads 0.549 (inactive).

With `NC(=O)c1ccccc1Nc1ccccc1`, the “PARP1 L713F-nLuc/akaLuc ratio” value is 0.795 (inactive). The result for `Cc1ccc(Oc2nc3cc(-c4ccc5c(ccn5C)c4)c(Cl)cc3[nH]2)cc1C(=O)O` reads 0.541 (inactive). The result for `CC(C)c1c(C(=O)Nc2ccccc2)c(-c2ccccc2)c(-c2ccc(F)cc2)n1CC[C@@H](O)C[C@@H](O)CC(=O)O` [Atorvastatin Calcium] reads 0.363 (inactive); that for `COc1cc(OC2CCN(C)CC2)ccc1Nc1ncc2c(n1)n(C1CCCC1)c(=O)n2C`, 1.18 (inactive). As for `C[C@@H]1CC[C@@]2(OC1)O[C@H]1C[C@H]3[C@@H]4CC=C5C[C@@H](O[C@@H]6O[C@H](CO)[C@@H](O[C@@H]7O[C@@H](C)[C@H](O[C@@H]8O[C@@H](C)[C@H](O)[C@@H](O)[C@H]8O)[C@@H](O)[C@H]7O)[C@H](O)[C@H]6O[C@@H]6O[C@@H](C)[C@H](O)[C@@H](O)[C@H]6O)CC[C@]5(C)[C@H]4CC[C@]3(C)[C@@]1(O)[C@@H]2C` [Paris saponin VII], the figure is 1.01 (inactive); as for `O=C(c1ccc(OCCN2CCCCC2)cc1)c1c(-c2ccc(O)cc2)sc2cc(O)ccc12` [Raloxifene HCl], 0.932 (inactive); as for `N#Cc1c(-c2ccccc2)cc(-c2cc(Br)ccc2O)[nH]c1=O`, 0.708 (inactive). On to `O=C(O)c1ccccc1Nc1cccc(C(F)(F)F)c1` [Flufenamic acid], for which the “PARP1 L713F-nLuc/akaLuc ratio” value is 1.23 (inactive).

Turning to `CS(=O)(=O)c1ccc(Oc2cc(F)cc(C#N)c2)c2c1[C@H](O)C(F)(F)C2`, the “PARP1 L713F-nLuc/akaLuc ratio” value is 1.42 (inactive). The result for `CCCC(CCC)C(=O)O` [Valproic acid (sodium salt)] reads 0.704 (inactive); that for `Cc1ccc(Nc2nccc(N(C)c3ccc4c(C)n(C)nc4c3)n2)cc1S(N)(=O)=O` [Pazopanib], 1.33 (inactive).

In the case of `FC(F)(F)c1ccc(CNc2ccc(Cc3c[nH]c4ncc(Cl)cc34)cn2)cn1` [Pexidartinib (PLX3397)], the “PARP1 L713F-nLuc/akaLuc ratio” value is 0.69 (inactive). The result for `O=C(NN=Cc1c(O)ccc2ccccc12)c1ccncc1` reads 0.653 (inactive); that for `CC1(N)CCN(c2cnc(-c3cccc(Cl)c3Cl)c(N)n2)CC1` [SHP099 dihydrochloride], 0.78 (inactive). The result for `CC(C)=CCC/C(C)=C/Cc1c(O)c(CC=C(C)C)c2c(c1O)C(=O)C1=C[C@@H]3C[C@H]4C(C)(C)O[C@@](C/C=C(/C)C(=O)O)(C3=O)[C@@]14O2` [Gambogenic acid] reads 1.04 (inactive).

In the case of `CN(C)C(=N)NC(=N)N` [Metformin HCl], the “PARP1 L713F-nLuc/akaLuc ratio” value was 0.701 (inactive). The result for `CC(C)N(CCCNC(=O)Nc1ccc(C(C)(C)C)cc1)C[C@H]1O[C@@H](n2ccc3c(N)ncnc32)[C@H](O)[C@@H]1O` reads 2.19 (inactive); that for `O=c1[nH]c(CSC2CCC(O)CC2)nc2cc(OCC3CC3)cc(F)c12` (centres undefined), 1.21 (inactive); that for `CC[C@H](NC(=O)[C@H](C)NC)C(=O)N1C[C@@H](O)C[C@H]1Cc1c(-c2[nH]c3cc(F)ccc3c2C[C@@H]2C[C@H](O)CN2C(=O)[C@H](CC)NC(=O)[C@H](C)NC)[nH]c2cc(F)ccc12` [Birinapant], 0.946 (inactive). The result for `COc1ccc2c(c1)c(C(=O)Nc1cc(C(=O)OC(C)(C)C)ccc1F)cn2C(C)=O` reads 0.714 (inactive).
